A number with no mark means an inactive call. The source made the active and inactive calls.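 The calls were made as follows: active = viability at or below 21.59%, 3 SD under the median of tested compounds; inactive = the rest.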

This test can be described thus: viability loss in PTEN-deleted cells – cell-based, validation, diverse DP compound set (AID 999).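 Also: 100% = median luminescence of untreated cell control wells and 0% = no signal.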 Conditions: HCT116 PTEN-null viability, CellTiter-Glo, 60 h; at 10 µM; hits give low values. On the technique in general: Cellular ATP, detected with luciferase, serves as a proxy for viable cell number.
What is called viability is a read-out of living cells in per cent, often relative to untreated cells. Consider `Cn1c(=O)c2[nH]cnc2n(C)c1=O`, for which the viability was 97.1%.

Take `CC[n+]1c(-c2ccccc2)c2cc(N)ccc2c2ccc(N)cc21`: the viability is 20.1% (active).

For the compound `Cc1ccc2c(c1)C(=O)C1(O)CCN(c3ccccc3)C1=N2` (stereo not given), the viability was 91.9%.

Turning to `Nc1c(N=Nc2ccc(-c3ccc(N=Nc4cc(S(=O)(=O)O)c5ccccc5c4N)cc3)cc2)cc(S(=O)(=O)O)c2ccccc12`, the viability is 86.5%.

In the case of `C[C@H](CCC(=O)O)[C@H]1CC[C@H]2[C@@H]3CC[C@@H]4C[C@H](O)CC[C@]4(C)[C@H]3CC[C@]12C`, the viability was 97.2%.

As for `COc1ccc2cc3[n+](cc2c1OC)CCc1cc2c(cc1-3)OCO2`, the viability is 82.9%.

As for `NCC(=O)N[C@@H](CCCN=C(N)N)C(=O)NCC(=O)N[C@@H](CC(=O)O)C(=O)N[C@@H](CC(N)=O)C(=O)N1CC[C@@H](C(=O)O)C1`, the viability is 98%.

In the case of `COc1cccc2c1C(=O)c1c(O)c3c(c(O)c1C2=O)C[C@@](O)(C(=O)CO)C[C@@H]3OC1C[C@@H](N)[C@H](O)[C@H](C)O1` (stereo not given in full), the viability is 27.7%.

In the case of `CC1(COc2ccc(CC3SC(=O)NC3=O)cc2)CCCCC1` (stereo not given), the viability is 95.3%.

Turning to `O=c1c2ccccc2nc2n1CCc1c-2[nH]c2ccccc12`, the viability is 93.4%.

On to `C=CC1(C)CC(=O)C2(O)C(C)(O1)C(OC(C)=O)C(O)C1C(C)(C)CCC(O)C12C` (stereo not given), for which the viability was 85.5%.

Turning to `NC(=O)c1cccc(N)c1`, the viability was 94.5%.

As to `CC(C)=CCC/C(C)=C/COc1ccc2ccc(=O)oc2c1`, the viability was 91.9%.

Regarding `COc1ccc2nc(S(=O)Cc3ncc(C)c(OC)c3C)[nH]c2c1` (stereo not given), the viability was 92.7%.

As to `CN(C)c1ccc(/C=C2\C(=O)Nc3ccccc32)cc1`, the viability is 86.2%.

In the case of `COc1cc2c(c(OC)c1OC)-c1ccc(OC)c(=O)cc1[C@@H](NC(C)=O)CC2`, the viability was 32.5%.

On to `OCCN(CCO)c1nc(N2CCCCC2)c2nc(N(CCO)CCO)nc(N3CCCCC3)c2n1`, for which the viability is 96.3%.

On to `COc1ccc2c(c1)c(CC(=O)O)c(C)n2C(=O)c1ccc(Cl)cc1`, for which the viability is 105%.

Consider `C[C@@H]1CC[C@]2(C(=O)O)CC[C@]3(C)C(=CCC4[C@@]5(C)C[C@@H](O)[C@H](O)[C@@](C)(CO)C5CC[C@]43C)C2[C@H]1C` (stereo not given in full), for which the viability was 94.3%.

For the compound `C[C@@H]1CC[C@]2(C(=O)O)CC[C@]3(C)C(=CCC4[C@@]5(C)C[C@@H](O)[C@H](O)[C@@](C)(CO)C5[C@H](O)C[C@]43C)C2[C@H]1C` (stereo not given in full), the viability was 84.7%.

With `COc1ccc2c3c1O[C@H]1C[C@@H](O)C=C[C@@]31CCN(C)C2`, the viability was 91.7%.

In the case of `Cc1c2oc3c(C)ccc(C(=O)N[C@@H]4C(=O)N[C@H](C(C)C)C(=O)N5CCC[C@H]5C(=O)N(C)CC(=O)N(C)[C@@H](C(C)C)C(=O)O[C@@H]4C)c3nc-2c(C(=O)N[C@@H]2C(=O)N[C@H](C(C)C)C(=O)N3CCC[C@H]3C(=O)N(C)CC(=O)N(C)[C@@H](C(C)C)C(=O)O[C@@H]2C)c(N)c1=O`, the viability was 43.2%.

In the case of `CC(=O)N1CCN(c2ccc(OC[C@H]3CO[C@](Cn4ccnc4)(c4ccc(Cl)cc4Cl)O3)cc2)CC1`, the viability was 70.7%.

Regarding `COC(=O)CCc1c(C)[nH]c(C(=O)OCc2ccccc2)c1C`, the viability was 97.7%.

`C/C=C1/C2C=C(C)CC1(N)c1ccc(=O)[nH]c1C2` (stereo not given): the viability was 93.8%.

For the compound `C=CCc1ccc(O)c(-c2cc(CC=C)ccc2O)c1`, the viability is 98.7%.

Take `C[C@@H]1CC2C3CCC4=CC(=O)C=CC4(C)[C@@]3(F)[C@@H](O)CC2(C)[C@@]1(O)C(=O)CO` (stereo not given in full): the viability was 105%.

For the compound `O=C(c1ccc(OCCN2CCCCC2)cc1)c1c(-c2ccc(O)cc2)sc2cc(O)ccc12`, the viability is 61.1%.

In the case of `CCCC[C@@H](C=O)NC(=O)[C@H](CC(C)C)NC(=O)[C@H](CC(C)C)NC(C)=O`, the viability was 15.1% (active).

Turning to `NCCNS(=O)(=O)c1cccc2c(Cl)cccc12`, the viability was 94.3%.

The values are drawn from PubChem BioAssay AID999 (SRMLSC, 2007).
